According to ChEMBL document CHEMBL3988442, “University of Dundee, Small-Polar-MMV Screening Library” (2021):
In all, about 48,000 compounds went through this assay and about 13,000 (27%) showed an effect of 50% or more. The list shows a part of the results.

These compounds were tested on Wolbachia pipientis (assay: Anti-Wolbachia Cell-Based Screen). Conditions: 5 µM.
Format: functional
Design: scale not given: in the data most compounds retested in dose-response had high values

Row | SMILES | Percent Effect
1 | CC(C)c1nnc(NC(=O)CCc2cc(F)ccc2F)[nH]1 | -72.05%
2 | Cc1cc(NC(=O)N2CCOC(C(N)=O)C2)ccc1Br (stereo not given) | 158.4%
3 | Cc1cc(C)n(CC(=O)N(C)Cc2csc(-c3cccs3)n2)c(=O)n1 | -2.174%
4 | Cc1ccc(C(=O)N2CC(=O)N(Cc3ccco3)CC(O)C2)cc1 (stereo not given) | 118.6%
5 | CO[C@H]1CCN(C(=O)c2ccc3oc(C)cc3c2)C[C@@]12CCCO2 | 93.08%
6 | Cc1nn(C)c(N(C)C)c1CNCc1cccc(Br)c1 | -4.706%
7 | Cn1cc(C(=O)NC(Cn2cccn2)C(C)(C)C)cn1 (stereo not given) | 91.75%
8 | Clc1ccccc1-c1nc(CNC2CCc3ncnn3C2)cs1 (stereo not given) | -2.283%
9 | Cc1n[nH]c(C)c1CNCC(O)c1ccc(F)c(F)c1 (stereo not given) | -7.93%
10 | Cc1cc(C(=O)NC(C)c2nnn[nH]2)c2ccc(C)c(C)c2n1 (stereo not given) | -4.141%
11 | COC(=O)N1CCCCC1C(=O)N1CCN(c2cccnc2)CC1 (stereo not given) | -31.63%
12 | COc1cnc(CN2CCN(CC(C)C)C(=O)C2C)cc1O (stereo not given) | -7.655%
13 | CCn1c(CN(C)C)nnc1C1CCN(Cc2ccc(Cl)c(F)c2)CC1 | -16.98%
14 | O=C(O)C(F)(F)F.O=C1CC[C@H]2[C@H](CCN2c2ncc(F)cn2)N1c1ccccc1 | 111.8%
15 | CCN(Cc1noc(C2CCC2)n1)C(=O)CCc1cc2n(n1)CCNC2 | -16.19%
16 | CN1CCC(Cc2nc(-c3ccnn3C)n(Cc3ccccc3)n2)CC1 | -2.907%
17 | CCOc1ccc(C(=O)N(C)C)cc1NC(=O)c1ccsc1 | 9.824%
18 | CCc1noc(CC)c1CNC(=O)Nc1cccc([S+](C)[O-])c1 (stereo not given) | -9.563%
19 | N#Cc1cccnc1OC1CCN(C(=O)NCc2ccccc2)CC1 | 7.798%
20 | COCC(=O)N1C[C@@H](c2cc(O)nc(C)n2)[C@H](c2ccccc2F)C1 | 108.7%
21 | Cc1ccc(C(=O)NCCS(=O)(=O)Cc2ccccc2)c(C)c1 | 5.407%
22 | Cc1cc(CN2CCN(C(=O)NCc3ccc(C)s3)CC2)no1 | 0.1424%

Row | SMILES | Percent Effect
23 | CN(Cc1nc(Cc2cccc(C(F)(F)F)c2)no1)CC1CCCCO1 (stereo not given) | 99.9%
24 | Cc1cc(CNc2ccc(C(=O)N3CCc4ccccc43)cn2)on1 | 23.63%
25 | CCOCCCNC(=O)Cc1cccc(F)c1 | 2.614%
26 | CCCS(=O)(=O)CCN1CCOC(c2ccsc2)C1 (stereo not given) | -6.167%
27 | COc1cc2c(c(OC)c1OC)CCN(CCn1cncn1)CC2 | 66.41%
28 | c1cnn(CCNCc2csc(-c3ccsc3)n2)c1 | 8.023%
29 | NC(=O)c1ccc(N2CCCCC2)c(NC(=O)c2cc(Br)ccc2F)c1 | 10.52%
30 | Cc1cn2nc(N3CCCN(Cc4noc(C)n4)CC3)sc2n1 | 4.27%
31 | N#CC1COCCN1C(=O)c1ccc2cc[nH]c2c1 (stereo not given) | 87.5%
32 | Cc1cc(C)c2cc(CNCc3ccc(C)o3)c3nn(C)c(=O)n3c2c1 | 122.6%
33 | CCC(=O)N1CCN(S(=O)(=O)c2cccc(F)c2)[C@H]2CS(=O)(=O)C[C@H]21 | 7.69%
34 | CCC(C)NC(=O)Nc1ccc(CN2CCOC2=O)cc1 (stereo not given) | 17.46%
35 | C1CCN(CCN2CCCCC2C2OCCO2)CC1 (stereo not given) | 105.6%
36 | COCCNc1nnc(-c2ccccn2)s1 | 158.8%
37 | CC(C)CCc1nc(CN2CCOC(Cn3cncn3)C2)cs1 (stereo not given) | 124.3%
38 | COc1ccccc1OCC(=O)NS(=O)(=O)c1ccccc1F | -1.762%
39 | O=C(CCc1ccccn1)N1CCCN(C(=O)CC2CCCC2)CC1 | 129.1%
40 | Cc1cccc2[nH]c(C3CCN(C(=O)c4cnc(O)cc4O)CC3)nc12 | -25%
41 | CCC1CN(C(=O)COc2ccc(NC(C)=O)cc2)CCO1 (stereo not given) | -18.64%
42 | O=C(C1CCOC1)N1CC2(CCN(c3ccccc3)C2)C1 (stereo not given) | 126.5%
43 | Cc1cc(CN2CCc3nc(N4CCOCC4)nc(O)c3CC2)c(C)s1 | 112.9%
44 | Cc1cccc(NC(=O)C2CCCN2C(=O)c2ccco2)c1C (stereo not given) | -37.39%

Row | SMILES | Percent Effect
45 | O=C(NS(=O)(=O)c1ccccc1)c1ccccc1F | -14.83%
46 | Cc1cnc(CN(C)C2CCN(CC(=O)N(C)c3nccs3)C2)o1 (stereo not given) | -8.119%
47 | CCc1nnsc1-c1nc(C(C)C)nn1-c1ccc2c(c1)OCO2 | 11.97%
48 | COCCOCCNC(=O)c1ccc(N2CCC(C)=N2)cc1 | -11.91%
49 | COC(=O)CCC(=O)N1CCC2(CN(Cc3ccccc3F)C2)C1 | 106.8%
50 | Fc1cnc(N2CCCn3c(nnc3Cn3ccnc3)C2)nc1.O=C(O)C(F)(F)F | -11.56%
51 | O=C(c1ccc2c(c1)OCO2)N1CCCC(n2cccn2)C1 (stereo not given) | 4.266%
52 | Cn1ccnc1CN1CCC2(CC1)CCN(Cc1ccoc1)C2.O=C(O)C(F)(F)F.O=C(O)C(F)(F)F | -4.24%
53 | CC(C)CN1CCCC2(CCN(C(=O)c3cnccn3)C2)C1 (stereo not given) | -16.61%
54 | O=C(CCNC(=O)c1ccccc1N1CCOCC1)NC1CCCC1 | 3.858%
55 | O[C@@H]1C[C@@H](c2nc(-c3ccccc3)no2)N(CC2CCCCC2)C1 | -2.196%
56 | COc1ccc(OC)c(C(C)NC(=O)Nc2nnc(C)s2)c1 (stereo not given) | -19.71%
57 | CN1CCN(Cc2nc3c(s2)CCCC3)[C@H]2CS(=O)(=O)C[C@H]21 | -12.07%
58 | O=C1COc2cc(C(=O)NS(=O)(=O)c3ccccc3F)ccc2N1 | -1.273%
59 | CN(C)C(CNC(=O)c1nc(N2CCCC2)ncc1Cl)c1ccco1 (stereo not given) | 2.501%
60 | CNC(=O)CN1CCC(CN(C)Cc2ccncc2Cl)CC1 | 104.1%
61 | CN(CC(=O)NC(Cc1ccsc1)c1cccnc1)Cc1ccccn1.Cl (stereo not given) | 89.62%
62 | COCC1CN(S(C)(=O)=O)Cc2ncn(CC3CC3)c21 (stereo not given) | -3.416%
63 | Cc1ccccc1NC(=O)CNC(C)COc1ccccc1 (stereo not given) | -5.07%
64 | O=C(NC[C@@H]1CCCN1)c1cc(COc2cccc(C(F)(F)F)c2)[nH]n1 | 1.903%
65 | Cc1cnn(-c2cccc(N3CCCCC3)n2)c1 | -2.755%
